High-throughput results from PubChem BioAssay.
Hits are enriched below; roughly 2.6% of the tested compounds scored in any of these assays.
KKLEB tox – counter-screen for CF NF-kB inhibitors: cytotoxicity | KKLEB CF airway cells viability, ATPlite luminescence, overnight; hits give low values; cells stimulated with P. aeruginosa culture filtrate | activity change (cytotoxicity), % at 5 µM | 0.36% of 360,000 active;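 active means corrected activity change at or below -50% at 5 µM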
CF NFkB block – cystic fibrosis NF-kB activation inhibition | inhibition, % at 5 µM | AID 588850 | KKLEB NF-kB-GFP reporter, PAF-induced, GFP fluorescence overnight | 0.86% of 360,000 active;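 active means at least 50% inhibition at 5 µM, scaled per plate between neutral and stimulator controls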;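 further: PAF is a Pseudomonas aeruginosa culture filtrate used as stimulus; plate controls were PAF-stimulated DMSO wells for no effect and unstimulated DMSO wells for full effect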
Shn3 inh set2 – Schnurri-3 reporter inhibition in Clone20 osteoblasts; Clone20 osteoblast Shn3 3'UTR firefly luciferase, 24 h; inhibition, % at 12.5 µM; 0.52% of 360,000 active; AID 588674;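 active means mean inhibition of at least 75% with every replicate also reaching 75%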;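 further: 0% = median of neutral control wells and 100% = pilot-screen positive control compound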
Peg3 prom inh-1 – reduces Peg3 promoter-driven luciferase expression in HeLa | HeLa PEG-Prom luciferase reporter, luminescence, overnight | inhibition, % at 20 µM | AID 588405 | 1.7% of 360,000 active;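 active means inhibition of at least 50% at 20 µM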
HIF-2a inh – inhibitors of HIF-2a | 786-0 RCC cells HIF-2a reporter, luciferase luminescence, overnight | inhibition, % at 18.8 µM | 0.72% of 360,000 active;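 active means inhibition of the luminescence signal of 40% or more relative to plate controls, in a single-dose primary screen at 18.75 µM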
Peg3 prom inh-2 – Peg3 promoter inhibition confirmation; shares compounds with Peg3 prom inh-1; 84% of 1,300 active; inhibition, % at 20 µM; HeLa PEG-Prom luciferase reporter, luminescence, overnight;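 active means at 20 µM dose, 40% or more inhibition averaged across four replicates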
An asterisk follows results filed as active; x = no result given.

SMILES	KKLEB tox	CF NFkB block	Shn3 inh set2	Peg3 prom inh-1	HIF-2a inh	Peg3 prom inh-2
COc1cccc(/C=N/NC(=O)c2ccc(-c3ccccc3)cc2)c1O	2	2	91*	55*	12	69*
COc1ccc(-n2nc(C(=O)Nc3ccc(OC)c(OC)c3)c3c4ccccc4n(C)c3c2=O)cc1	-60*	64*	14	62*	6	14
CCc1nn(CC(=O)NCCN2CCOCC2)c(=O)c2cc3c(OC)cccc3n12	-11	-7	15	-8	0	x
CCN1CCN(C(c2ccc(C(F)(F)F)cc2)c2ccc3cccnc3c2O)CC1 (stereo unspecified)	-33	16	64	55*	49*	60*
O=C(Cc1cccc(NC(=O)C2CCN(C(=O)CCc3ccccc3)CC2)c1)Nc1cccc(C(=O)N2CCCC2)c1	4	5	15	-1	7	x
CC(=O)Nc1sc(C)c(C)c1C(=O)OCC(=O)N(CC(C)C)c1c(N)n(Cc2ccccc2)c(=O)[nH]c1=O	-96*	83*	66	101*	18	55*
CCOc1cc(CNCCCN2CCOCC2)ccc1OCC(=O)Nc1cccc2ccccc12	-18	24	19	50*	3	64*
Cc1cccc(N2CCN(C(=S)Nc3ccc4nc(N5CCN(C)CC5)cc(C)c4c3)CC2C)c1 (stereo unspecified)	-39	10	0	76*	11	x
O=S(=O)(NN1CCOCC1)c1cc(Cl)cc(Cl)c1O	-5	1	2	6	14	x
CCn1cc(C(=O)NCc2ccco2)c(=O)c2cc(S(=O)(=O)N3CC(C)CC(C)C3)ccc21 (stereo unspecified)	6	-1	85*	58*	30	61*
CC(=O)Nc1cccc(Oc2ccc(-c3noc(C)n3)cc2)c1	4	-3	-30	-263	-229	x
O=C(OC(C(=O)NC1CCCC1)c1ccccc1F)c1ccco1 (stereo unspecified)	3	-5	-4	-5	17	x
Cc1ccc(-c2nc(NCCCN(C)C)c3ccccc3n2)cc1	-9	2	10	-47	-41	x
CC(C)CN(C(=O)COC(=O)c1ccccn1)c1c(N)n(Cc2ccccc2)c(=O)[nH]c1=O	8	-8	-9	-8	14	x
CCCCCCCn1c(=N)n(CC(=O)c2ccco2)c2ccccc21	1	-4	64	87*	30	64*
O=C(/C=C/c1ccccc1)NC(NC(=S)Nc1cccc(Cl)c1)C(Cl)(Cl)Cl (stereo unspecified)	-4	7	65	79*	32	67*
COc1ccccc1/C=N\NC(=O)c1c(C)nc2ccc(Cl)cn12	4	-2	9	15	16	x
O=C(Nc1ccc2c(c1)OCCO2)C(c1ccccc1)n1c(=O)c(-c2cc3ccccc3[nH]2)nc2ccccc21 (stereo unspecified)	x	x	x	x	-55	x
COc1ccc(CN2C(=O)/C(=C/c3ccncc3)SC2=S)cc1	-18	45	37	67*	43*	x
O=C(Nc1ccc(Cl)cn1)C1CCCN(c2ncnc3c2nc2n3CCCCC2)C1 (stereo unspecified)	9	-8	39	56*	12	x
CCCCCCCn1c(=N)n(CC(O)c2ccco2)c2ccccc21 (stereo unspecified)	-2	5	45	80*	0	91*
COc1cc(CNCCN2CCOCC2)ccc1OCc1ccc(Cl)cc1Cl	-4	12	3	57*	7	79*
Cc1cc(C)cc(NS(=O)(=O)c2ccc3[nH]cc(C(=O)NCc4ccco4)c(=O)c3c2)c1	0	-10	43	55*	24	71*
O=C(OCCN1CCCCC1)c1ccccc1Cl	4	1	6	0	5	x
CCOc1cccc(CN2CCCC(CCC(=O)NCc3ccccc3F)C2)c1O (stereo unspecified)	2	1	12	15	11	x
SMILES	KKLEB tox	CF NFkB block	Shn3 inh set2	Peg3 prom inh-1	HIF-2a inh	Peg3 prom inh-2
O=C1N/C(=C/c2ccc(N3CCOCC3)o2)C(=O)N1c1cccc(Cl)c1	-13	67*	96*	-31	35	x
CC(C)CC(N)c1csc(NC(=O)Nc2ccccc2C(C)C)n1 (stereo unspecified)	-8	9	8	72*	9	84*
COc1cccc2c1C(=N)c1c(O)c3c(c(O)c1C2=O)CC(O)(C(C)=O)CC3OC1CC(N)C(O)C(C)O1 (stereo unspecified)	-6	-272	92*	98*	21	96*
O=C(Nc1ccccc1C(F)(F)F)C1CCN(C(=O)Cc2ccccc2)CC1	18	-53	-1	-1	12	x
NC(N)=N/N=C/c1cccc(Cl)c1Cl	-11	-1	70	76*	-7	80*
Cc1c(CCCl)c(Cl)n2c(nc3ccccc32)c1C#N	-85*	78*	99*	101*	84*	x
Cc1ccc(S(=O)(=O)n2ccc3cccnc32)cc1	-7	11	-9	16	9	x
O=C(COc1cccc2cccnc12)Nc1ccccc1N1CCOCC1	6	5	-11	24	14	x
COc1ccc(-c2ccc(-c3nc4c(c(=O)[nH]c(=O)n4Cc4ccccc4)n3C)o2)c([N+](=O)[O-])c1	-37	21	-1	57*	3	16
CCN(CCc1ccccc1)c1ccc2c(c1)C1CC2CCN1C(=O)OCc1ccccc1 (stereo unspecified)	-11	30	-1	-8	1	x
COc1ccc(OC)c(NS(=O)(=O)c2c(C(=O)N3CCCCCC3)c(C)n(C)c2C)c1	5	-3	15	20	7	x
O=Cc1ccc(Oc2nc(Cl)ncc2F)cc1	-12	-30	-6	-4	16	x
Cc1ccc(C2=NC(=O)/C(=C/c3cc(O)c(O)c(Br)c3)S2)cc1	-6	-7	-13	67*	13	67*
CN(C)c1ccc(N2C(=NC(=O)CC3CCCCC3)SC3CS(=O)(=O)CC32)cc1 (stereo unspecified)	-4	-2	1	3	13	x
Cc1cn(CC(=O)NCCCN2CCCC2=O)c(=O)[nH]c1=O	2	-1	-11	-17	3	x
COc1ccc(-c2cc(C(=O)N3CCN(c4ccccc4F)CC3)c3ccccc3n2)c(OC)c1	13	-9	16	51*	22	52*
COc1ccc(N/N=C(\C#N)C(N)=O)cc1	-6	0	-16	-27	-42	x
CCCCS(=O)(=O)NC(=O)C1(C)CCN1C(=O)C/C=C/c1ccccc1 (stereo unspecified)	2	-2	-8	4	9	x
C/C(N)=C(/C#N)C(=O)COC(=O)C1CCC(C(C)(C)C)CC1 (stereo unspecified)	-4	0	45	38	8	x
